Assay outcomes deposited in PubChem BioAssay by National Center for Advancing Translational Sciences (NCATS).
Compounds with a hit are over-represented: about 9% of the library has one in this group of screens.
G9a block: inhibitors of human histone lysine methyltransferase G9a; Q96KQ7; G9a H3K9 monomethylation, AlphaScreen, 2 h; Potency, µM (doses to about 102 µM), for inactives: at the top dose activity, negative = inhibition, usual class: inhibitors; actives 8.8% (n = 350,000); also: % is scaled to controls: 0 for no effect and ±100 for the full control effect; nearly all actives have a fitted effect of over 75% in size
Target sequence (Q96KQ7 913-1193 limits assumed): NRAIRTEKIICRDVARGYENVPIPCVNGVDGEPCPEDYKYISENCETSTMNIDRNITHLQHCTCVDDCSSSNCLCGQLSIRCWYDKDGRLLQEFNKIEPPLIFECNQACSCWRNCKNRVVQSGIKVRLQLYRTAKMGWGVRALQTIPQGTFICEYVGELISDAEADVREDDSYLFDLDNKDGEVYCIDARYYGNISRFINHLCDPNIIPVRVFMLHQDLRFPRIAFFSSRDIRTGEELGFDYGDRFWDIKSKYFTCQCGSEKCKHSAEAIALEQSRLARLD
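Using a bead-based AlphaScreen, monomethylated H3K9 product from 2 h room-temperature reactions (G9a 20 nM, peptide 500 nM, SAM 20 uM) was detected with 0.5 ug/mL rabbit anti-H3K9me1 antibody.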
JMJD2A Tudor: JMJD2A Tudor domain (human) inhibition | O75164 | AlphaScreen JMJD2A-Tudor / H3K4me3 peptide binding | Potency, µM (top dose mostly 114 µM), for the others: at the top dose activity change, negative = inhibition, usual class: inhibitors | actives 4.4% (n = 390,000) | AID 504339; also: % is scaled to controls: 0 for no effect and ±100 for the full control effect; nearly all actives have a fitted effect of over 50% in size
ALOX12 inh: inhibitors of human 12S-lipoxygenase ALOX12. Potency, µM (titrated, usually from 108 µM), for inactives: at the top dose activity change, negative = inhibition, actives largely listed as inhibitors. actives 1.1% (n = 580,000). P18054. purified 12hLO, xylenol orange hydroperoxide absorbance; also: % is scaled to controls: 0 for no effect and ±100 for the full control effect
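Hydroperoxide product was detected by ferrous iron/xylenol orange as the 573 to 405 nm absorbance ratio. Arachidonic acid at 40 uM (final) was turned over for 30 min at room temperature by 150 nM human 12hLO, pH 7.0 Hepes buffer, after 15 min compound preincubation.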
HP1b chromo inh: inhibitors of HP1-beta chromodomain binding to methylated histone tails; P83916; AlphaScreen HP1-beta / biotin-H3K9me3 peptide binding; Potency, µM (doses to about 114 µM), for the others: at the top dose activity change, negative = inhibition, hits mostly inhibitors; actives 0.56% (n = 390,000); also: nearly all actives have a fitted effect of over 70% in size
Target sequence (P83916 whole entry, looked up): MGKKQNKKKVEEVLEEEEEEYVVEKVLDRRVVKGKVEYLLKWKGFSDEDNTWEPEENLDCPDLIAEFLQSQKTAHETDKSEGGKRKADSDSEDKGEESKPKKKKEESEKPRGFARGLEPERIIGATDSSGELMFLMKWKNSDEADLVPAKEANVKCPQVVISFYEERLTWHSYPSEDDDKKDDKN
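HP1-beta protein (50 nM final) preincubated 30 min at room temperature with biotinylated H3(1-18)K9me3 peptide (50 nM) in PBS pH 7.4, 0.01% Tween-20, then compound added for 30 min. AlphaScreen streptavidin donor/nickel chelate acceptor beads (10 ug/mL final), 30 min dark, luminescence read.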
BAZ2B inh: inhibitors of human BAZ2B bromodomain. AID 504333. Potency, µM (series often up to 114 µM), inactives show at the top dose activity change, negative = inhibition, hits mostly inhibitors. actives 4.4% (n = 360,000). Q9UIF8. AlphaScreen BAZ2B-H3K14Ac peptide displacement; also: % is scaled to controls: 0 for no effect and ±100 for the full control effect; nearly all actives have a fitted effect of over 60% in size
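In this displacement format the biotinylated H3(5-23) peptide acetylated at Lys14 serves as ligand at 50 nM, with BAZ2B at 50 nM in PBS pH 7.4 containing 0.01% Tween-20. Donor and acceptor beads are 10 ug/mL final.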
PLK1 PBD inh: blocks phosphopeptide binding to human PLK1 polo-box domain; P53350; actives 2.8% (n = 360,000); Potency, µM, without a hit: max response, negative = inhibition, hits mostly inhibitors; Plk1 PBD binding of FITC phosphopeptide, fluorescence polarization; AID 720504; also: series mostly up to about 57 µM; % is scaled to controls: 0 for no effect and ±100 for the full control effect; nearly all actives have a fitted effect of over 65% in size
* hit, by the source's call; ? = inconclusive; . = no result given; [ ] = dose if it differs, or a comment. Calls follow the shape of the dose curve; as a rule, active = well fitted curve in the direction sought with a large enough effect; inconclusive = small, poorly fitted or top-dose-only effect, or another doubt; inactive = no such curve, though single readings can be large; an effect the other way counts as inactive or inconclusive. Potency is read from the fitted curve at half-maximal effect.

SMILES	G9a block	JMJD2A Tudor	ALOX12 inh	HP1b chromo inh	BAZ2B inh	PLK1 PBD inh
O=C(NCc1ccncc1)c1ccc2c(c1)n(Cc1ccc(F)cc1)c(=O)c1ccnn12	.	.	61%	.	.	.
COc1ccc(CNC(=O)C(C)n2nc(C)c3c(C)n(-c4ccc(C)cc4)nc3c2=O)cc1 (stereo not given)	-7%	?	-26%	-5%	-20%	21µM*
O=C(NN1C(=O)c2cc(Br)ccc2NC1c1ccccc1Cl)c1ccncc1 (stereo not given)	6%	-8%	-20%	36%	-26%	-3%
CCCCCCCCCc1conc1C(=O)/C=C/c1oc2c(c1C)CCC(C)C2 (stereo not given)	.	.	40µM*	.	.	-25%
CN1CCC(=NNC(=O)C(=O)NCc2ccccc2)CC1	40µM*	-9%	24%	17%	-1%	-1%
COc1ccc2cc1Oc1ccc(cc1)CC1c3c(cc(OC)c4c3Oc3cc5c(cc3O4)CCNC5C2)CCN1C (stereo not given)	?	11µM*	.	?	6.3µM*	-1%
CCN1CCN(c2csc3ccc(Cl)cc3c2=O)CC1	-27%[59 µM]	-14%	?	32%[57 µM]	-6%	.
CCN(CC)S(=O)(=O)c1ccc(Oc2ccc(S(=O)(=O)N(CC)CC)cc2)cc1	13%[59 µM]	-7%	-13%	24%	3%	-4%
Nc1ccc2c(O)cc(S(=O)(=O)O)cc2c1	.	45µM*	?	?	.	-27%
Oc1c(N=NC(=S)Nc2ccccc2F)c2ccccc2n1Cc1ccccc1Cl	18µM*	4µM*	-4%	?	?	-6%
O=C1C2CN(Cc3cccc(Cl)c3)CCC2OCCN1Cc1ccccc1F (stereo not given)	.	.	-5%[176 µM]	.	.	.
O=C(NCc1ccncc1)C(=O)Nc1ccc2c(c1)OCO2	?	-11%	-2%	78%	?	-8%
Cc1ccc(OC(C)C(=O)Nc2ccccc2C(=O)N2CCOCC2)cc1 (stereo not given)	20%	-13%	.	15%	-1%	-7%
O=C(N/N=C/c1ccncc1)c1cccc(S(=O)(=O)N2CCCC2)c1	2%	-21%	11%	31%	-10%	1%
Cc1cc(C)nc(SCC(=O)N/N=C/c2cccn2-c2ccc(O)cc2)n1	40µM*	?	-20%	-26%	?	-5%
Cc1ccc(-n2c(SCC(N)=O)nnc2-c2ccccn2)cc1	11%[12.7 µM]	?	1%	36%	25µM*	-9%
Cc1ccc(C2(C)NC(=O)N(CC(=O)N(C)CC(=O)Nc3cccc(F)c3)C2=O)cc1 (stereo not given)	?	-8%	15%	44%	2%	-5%
O=C(O)c1ccc(N2C(=O)c3cccc4c(C(=O)O)ccc(c34)C2=O)cc1	13µM*	45µM*	-29%	79µM*	50µM*	0%
COc1ccc(S(=O)(=O)Cc2ccc(C(=O)N3CCOCC3)o2)cc1	?	-3%	-2%	52%	-5%	-11%
c1ccc(N=NN2CCOCC2)cc1	.	.	?	.	.	-1%
Cc1ccc(-c2nnc(/C=C/c3ccccc3)o2)cc1	29%[59 µM]	18%[57.1 µM]	-12%	48%	2%	-3%
Cc1c(Cl)cccc1NC(=S)NCCc1ccc(C(F)(F)F)cc1	83%[59 µM]	7%	40µM*	43%	-14%	3%
O=c1[nH]c(C(Cl)Cl)nc2sc3c(c12)CCN(Cc1ccccc1)C3	8.9µM*	79µM*	?	27%	?	?
CCc1nc2c(=O)n(CC(=O)NCc3cccnc3)nc(C)c2s1	.	.	65%	.	.	.
CCCCCC/C=N/Nc1nnc(Cc2ccc(OC)c(OC)c2)c(=O)[nH]1	12%	0.89µM*	27%	23%	7.1µM*	-5%
SMILES	G9a block	JMJD2A Tudor	ALOX12 inh	HP1b chromo inh	BAZ2B inh	PLK1 PBD inh
Cc1ncccc1C(=O)N1C[C@@H](Oc2cccnc2)C[C@H]1C(=O)N1CCOCC1	.	.	4%	.	.	.
CCC(NC(=O)Nc1cc(OC)ccc1OC)c1c(-n2cccc2)sc2c1CCN(CC)C2 (stereo not given)	14µM*	56µM*	?	?	40µM*	.
COc1cc(/C=C2/SC(=S)N(Cc3ccccc3)C2=O)ccc1OS(C)(=O)=O	13µM*	?	-29%	-26%	?	-17%
CCCCCc1cc(OC)cc2c1C(=O)OC(C)(C)O2	.	122%	22%	193%	.	-3%
C=CCn1c(O)c(N=NC(=O)CNC(=O)/C=C/c2ccc(OC)cc2)c2ccccc21	.	-21%	-1%	12%	-35%	-22%
C=CCn1cccc(C(=O)Nc2ccc(OC)c(OC)c2)c1=O	-4%	-28%	-9%	-15%	-15%	-25%
COc1ccccc1COCC(O)CNCC1(N2CCCCC2)CCCCC1 (stereo not given)	4.5µM*	1.8µM*	?	?	?	-5%
CC(C)CN(CCNC(=O)CN1C(=O)COc2ccc(S(=O)(=O)N3CCC(C)CC3)cc21)CC(C)C	7%	-12%	?	66%	1%	-1%
CC(C)c1cccc(-c2csc(C(O)c3ccco3)n2)c1 (stereo not given)	.	.	14µM*	.	.	-3%
C#CCN(C[C@H]1[C@H](OC(=O)NCC2CCCCC2)[C@H](OC(=O)NCC2CCCCC2)C[C@H]2C(=O)N(c3ccccc3)C(=O)[C@@H]12)S(=O)(=O)c1ccc(C)cc1	.	.	45µM*	.	.	-13%
O=C(CN1C(=O)/C(=C2/SC(=S)N(CCS(=O)(=O)O)C2=O)c2ccccc21)Nc1cccc(C(F)(F)F)c1	.	13µM*	?	10µM*	.	11µM*
O=C(Cc1cccs1)NCc1cccc(Cl)c1	26%	89µM*	0%	48%	6%	1%
CCc1ccc(NC(=O)C(C)Sc2ncnc3ccccc23)cc1 (stereo not given)	.	.	-1%	.	.	.
O=C(O)CSc1cccc[n+]1[O-]	?	-18%	-16%	6%	-23%	-1%
CCCc1[nH]n(-c2ccc([N+](=O)[O-])cc2)c(=O)c1C(C)=NCc1ccncc1	35µM*	?	?	-8%	-29%	-12%
Cc1ccc(-c2cnc(SCC(=O)Nc3ccccc3)o2)cc1C	.	.	-2%	.	.	.
CCOc1ccc(C2C(C(=O)c3ccco3)=C(O)C(=O)N2CCCn2ccnc2)cc1OC (stereo not given)	.	-26%	-20%	19%	50µM*	-23%
O=C(O)CSCC(=O)N1CCN(c2cc(C(F)(F)F)nc3ccccc23)CC1	-4%[12.7 µM]	-4%	-10%	45%	-3%	-8%
CCOC(=O)c1csc(N/N=C2\CCCc3ccccc32)n1	25µM*	?	?	21%	?	?
OC(COCC(F)(F)C(F)(F)C(F)(F)C(F)F)Cn1c2ccccc2c2ccccc21 (stereo not given)	19%[59 µM]	10%	-5%	80%	72%	-9%
CC1CCN(C(=O)c2cc3c(=O)n(C)c4ccccc4c3s2)CC1	21%[59 µM]	4%	-27%	31%	.	.
O=C(/C(Br)=C/Nc1cc(Cl)ccc1Cl)C(F)(F)F	10µM*	?	-17%	52%	?	-1%
